Source: PubChem BioAssay (several laboratories)
This is a sample that favours compounds with a hit; in the whole collection about 3.3% have one here.
SMARCA2 act – activators of SMARCA2 function | activation, % at 9.1 µM | 370,000 compounds, 1% hits | MG213 cells, MMTV-luciferase reporter, dexamethasone, overnight; in the data active means activation above about 7.8%;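 further: 0% = vehicle wells and 100% = reference activator wells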
697 NFkB inh – inhibitors of the PMA/ionomycin-induced NF-kB reporter in 697 B cells; 330,000 compounds, 0.33% hits; AID 435022; 697 B-cell NF-kB luciferase reporter, 16 h; inhibition, % at 4 µM; in the data active means inhibition above about 35%
Gli-Sufu antag – blocks Gli-Sufu signaling in a luciferase reporter; Sufu-KO-LIGHT fibroblasts, Gli luciferase reporter luminescence; inhibition, % at 5 µM; 340,000 compounds, 0.74% hits; AID 588413;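 active means inhibition above about 55%, limit read from the data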;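 further: 0% = DMSO-treated cells and 100% = wells with medium but no cells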
Jurkat NFkB inh – lowers PMA/ionomycin-induced NF-kB signal in Jurkat cells | PMA/ionomycin-induced NF-kB luciferase reporter, luminescence | inhibition, % at 4 µM | 330,000 compounds, 0.53% hits | AID 435003; in the data active means inhibition above about 50%
esBAF inh – blocks esBAF chromatin remodeling in mouse ES cells. Bmi1-luciferase knock-in reporter, 24 h; 100% = twice the neutral-well signal. reporter increase, % at 12.5 µM. 350,000 compounds, 2% hits. AID 602393; in the data active means activation above about 40%; inconclusive means no clear call, values can overlap the other calls;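 further: 0% = median of the plate's neutral control wells and 100% = double that signal; a rise in the Bmi1 reporter signal indicates esBAF inhibition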
697 NFkB conf – lowers PMA/ionomycin-induced NF-kB signal in 697 B cells | 697 B-cell NF-kB luciferase, 16 h | shares compounds with 697 NFkB inh | inhibition, % at 4 µM | 2,000 compounds, 35% hits | AID 449746; in the data active means inhibition mostly above about 28%, no sharp cut-off; inactive means mostly below about 22%
* marks the source's active call; other numbers are inactive results; i = inactive; ? = inconclusive; . = no result shown.

SMILES	SMARCA2 act	697 NFkB inh	Gli-Sufu antag	Jurkat NFkB inh	esBAF inh	697 NFkB conf
CC1(c2nnc(-c3cccc(Cl)c3)o2)CC(c2cccc(Cl)c2)=NO1 (stereo not given)	0.0	37.3*	-11.5	32.5	.	37.2*
CS(=O)(=O)Nc1ccc2c(c1)[C@H]1C[C@@H](CC(=O)NCCN3CCCCC3)O[C@@H](CO)[C@H]1O2	.	.	.	.	-2.3	.
Cc1ccc2nc(-c3ccccc3N)[nH]c2c1	6.6	-265.4	-69.1	-149.3	-16.5	-195.9
CCCN1C(=O)c2ccccc2NC1c1ccc(OC)cc1O (stereo not given)	-1.6	-310.4	23.5	0.2	-2.3	-292.4
CCc1ccc(-c2nc(CSCC(=O)NC3CC3)c(C)o2)cc1	-4.0	96.9*	79.6*	-8.3	-80.4	92.8*
CCOC(=O)C1CCCc2c1[nH]c1ccc(Cl)cc21 (stereo not given)	-1.9	-426.6	5.0	-26.7	.	-14.9
c1ccc2sc(Nc3nc4cc5c(cc4s3)OCO5)nc2c1	5.6	-289.8	-80.5	-147.5	68.6*	-323.6
N=c1ccn2c(n1)OC1C(O)C(CO)OC12 (stereo not given)	0.1	54.3*	34.4	28.1	-16.5	59.7*
C[C@@H]1CN([C@H](C)CO)C(=O)Cc2cc(NC(=O)CCC(F)(F)F)ccc2O[C@H]1CN(C)Cc1ccc(Oc2ccccc2)cc1	.	.	.	.	9.4	.
CCc1ccc(/C=C2\SC(=S)N(CCC(=O)Nc3cc(C)on3)C2=O)cc1	-8.8	59.3*	-13.1	-2.8	.	43.8*
COc1ccc(-c2nc(CSCC(=O)NCc3ccco3)c(C)o2)cc1	.	37.8*	39.5	29.4	-55.9	43.2*
c1ccc([C@H]2CN3C(=N2)Sc2ccccc23)cc1	7.0	-267.9	-21.3	-136.9	16.7	-347.4
Cc1ccc2ccc(C3C(=O)c4ccccc4C3=O)nc2c1	4.4	-353.8	-51.7	-123.3	?	-176.4
O=C(C[C@@H]1C[C@H]2c3cc(NC(=O)CC4CC4)ccc3O[C@H]2[C@H](CO)O1)NCc1cccnc1	.	.	.	.	-0.6	.
CC1(C)Cc2c(sc(NC(=O)Cc3ccccc3)c2C#N)CO1	-7.0	41.2*	9.7	19.0	.	23.2
COc1ccc(C(=O)N/N=C/c2ccc(OC)c(CN3CCCc4ccccc43)c2)cc1	3.0	44.4*	1.6	-3.2	27.9	28.9*
O=C(NCc1ccccn1)C(=O)Nc1ccccc1	5.3	-61.8	-24.6	-44.3	.	.
CSc1ccc(-c2nc(CSCC(=O)NC3CC3)c(C)o2)cc1	-4.4	89.6*	70.3*	-1.8	-29.2	48.9*
COC(=O)Cn1cccc1C(=O)c1ccccc1	4.2	19.5	1.1	10.2	-8.3	.
CCCCCOC(=O)Nc1nnc(CCC)s1	-3.6	-7.4	-7.9	-14.8	1.7	.
Cc1cccc2nc(COc3ccc(-c4ccccc4)cc3)cn12	.	i	.	-26.8	.	-450.5
Cc1ccc(S(=O)(=O)Nc2ccc3c(c2)C(=O)N([C@@H](C)CO)C[C@@H](C)[C@H](CN(C)CC2CC2)OCCCC[C@H](C)O3)cc1	.	.	.	.	0.5	.
O=C(N[C@H]1CC[C@H](CCNC(=O)C2CCOCC2)O[C@H]1CO)c1ccncc1	.	.	.	.	0.1	.
Cc1ccc(C(=O)Cc2cc3ccccc3oc2=O)c(C)c1	2.2	-133.3	-82.6	-100.4	.	.
C[C@H]1CN([C@@H](C)CO)C(=O)c2cc(NS(=O)(=O)c3ccccc3)ccc2O[C@H]1CN(C)Cc1ccc2c(c1)OCO2	.	.	.	.	-3.5	.
SMILES	SMARCA2 act	697 NFkB inh	Gli-Sufu antag	Jurkat NFkB inh	esBAF inh	697 NFkB conf
C[C@H]1CN([C@@H](C)CO)C(=O)Cc2cc(NS(=O)(=O)c3cccs3)ccc2O[C@H]1CN(C)CC1CC1	.	.	.	.	4.8	.
CC=Cc1ccc2n(c1=O)C[C@@H]1[C@@H](CO)[C@H](C(=O)NC3CCC3)N(CC)[C@H]21 (mixture of isomers)	.	.	.	.	-4.4	.
Cc1ccc(-c2csc(N3C(=N)SCC3=O)n2)cc1	0.6	-268.0	-91.3	-103.5	.	-168.9
Cc1nc(/C=C/c2ccccc2)[nH]c(=O)c1-c1ccccc1	7.7	-253.7	-106.2	6.4	.	-162.8
Cn1c(=N)n(CC(=O)c2ccccc2)c2ccccc21	1.1	-286.9	-61.8	-37.4	-59.2	-258.9
Cc1ccc(N2C(=O)c3ccccc3NC2c2ccccc2O)cc1 (stereo not given)	1.6	-296.1	-55.1	-122.6	25.5	-102.8
CN1c2ccccc2C(C)(C)C12CC(c1cccc(S(=O)(=O)N3CCCC3)c1)=NO2 (stereo not given)	-1.2	i	10.4	-66.0	-8.3	i
Cc1ccc(-c2nn3c(C)nnc3c3ccccc23)cc1S(=O)(=O)NCCN1CCOCC1	3.2	53.0*	16.5	-5.7	10.9	30.5*
O=C(NCCS(=O)(=O)N1CCN(c2cccc(Cl)c2)CC1)c1ccco1	0.6	35.5*	6.0	-7.6	-1.9	-10.2
O=C(Nc1ccc2c(c1)OCO2)c1csc(COCCO)n1	.	.	.	.	19.3	.
O=C(Cc1cccnc1)N[C@H]1CC[C@H](CCn2cc(Cc3ccccc3)nn2)O[C@@H]1CO	.	.	.	.	2.3	.
Cc1noc(C)c1S(=O)(=O)N(C)C[C@H]1OCCCC[C@H](C)Oc2ccc(NC(=O)Nc3ccccc3)cc2C(=O)N([C@H](C)CO)C[C@H]1C	.	.	.	.	-1.9	.
COc1ccccc1NC(=S)N1CCNC(=O)C1CC(=O)Nc1cccc(C)c1 (stereo not given)	-0.7	37.5*	4.4	12.5	-0.9	-17.6
O=C(CSc1nc2ccccc2s1)N/N=C/c1ccc(C(=O)O)cc1	0.8	-2.9	2.7	-3.1	.	.
COCC(=O)Nc1ccc2c(c1)C(=O)N(C)C[C@H](OC)[C@@H](C)CN(C(=O)c1ccccc1F)[C@H](C)CO2	.	.	.	.	-7.2	.
COc1ccc(NC(=O)c2cc(-c3ccccn3)nc3ccccc23)cc1S(=O)(=O)N(C)C	-0.1	39.2*	0.7	18.2	-2.7	46.2*
O=C(O)c1ccc(N/N=C/c2ccc(-c3ccccc3)cc2)cc1	0.5	.	-58.5	.	.	.
Cc1ccc(Oc2ncc(CN3CCOCC3)s2)cc1	4.5	-11.6	-17.7	-14.6	?	.
C(=N\Nc1nc(Nc2ccccc2)nc(Nc2ccccc2)n1)/c1cccnc1	-4.2	35.1*	3.5	-15.2	.	30.5*
C[C@@H]1CN([C@@H](C)CO)C(=O)c2cc(NC(=O)Cc3ccccc3)ccc2O[C@H]1CN(C)C(=O)Nc1ccc2c(c1)OCO2	.	.	.	.	-2.3	.
CNC[C@@H]1Oc2c(NC(=O)c3nc4ccccc4s3)cccc2C(=O)N([C@@H](C)CO)C[C@H]1C	.	.	.	.	-1.3	.
